What all share (assay): DAPPL (digital affinity profiling via proximity ligation, sequencing); 10 mM Tris-HCl pH 7.5, 50 mM NaCl, 1 mM DTT, 4% glycerol, room temperature, 30 min; GST-TFs on glutathione beads, 16-mer random dsDNA library, 0.1% formaldehyde crosslink after washing; high values mean tight binding
One assay concerns the target T1, FLI1 (Homo sapiens, UniProt Q01543 1-452).
T1 sequence: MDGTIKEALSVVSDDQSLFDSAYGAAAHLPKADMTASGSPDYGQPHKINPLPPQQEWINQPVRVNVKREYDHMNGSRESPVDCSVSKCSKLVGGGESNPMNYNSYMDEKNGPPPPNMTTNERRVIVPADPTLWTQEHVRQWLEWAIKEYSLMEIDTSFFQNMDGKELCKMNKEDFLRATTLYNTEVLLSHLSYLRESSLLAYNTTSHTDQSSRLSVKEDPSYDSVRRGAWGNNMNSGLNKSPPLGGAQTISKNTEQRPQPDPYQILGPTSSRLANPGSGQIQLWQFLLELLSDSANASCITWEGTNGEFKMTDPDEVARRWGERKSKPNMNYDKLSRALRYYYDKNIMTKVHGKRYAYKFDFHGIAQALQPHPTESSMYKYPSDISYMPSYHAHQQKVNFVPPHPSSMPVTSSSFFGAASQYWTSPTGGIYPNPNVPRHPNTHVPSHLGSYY
The conditions noted are these: protein: recombinant; tags: N-terminal GST; dsDNA, one strand shown. In a few lines: (§1)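 In yeast, human transcription factors were expressed with a GST fusion, then pulled down on glutathione beads and given DNA barcodes. Pooled with a tag-only sample, they were exposed to 200 nmole of a 16-mer random double-stranded DNA library (Tris/NaCl/DTT/glycerol buffer, room temperature, 30 min), washed, crosslinked with 0.1% formaldehyde, proximity-ligated using BsaI/T4 ligase for 1 h at 37 °C, PCR-amplified and read on an Illumina NextSeq500. Each hexamer's frequency of reads for a factor, divided by the matching frequency for the tag-only sample, gives the binding signal.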

The target in a further assay is T2, ELK1 (Homo sapiens, UniProt P19419 1-428).
T2 sequence: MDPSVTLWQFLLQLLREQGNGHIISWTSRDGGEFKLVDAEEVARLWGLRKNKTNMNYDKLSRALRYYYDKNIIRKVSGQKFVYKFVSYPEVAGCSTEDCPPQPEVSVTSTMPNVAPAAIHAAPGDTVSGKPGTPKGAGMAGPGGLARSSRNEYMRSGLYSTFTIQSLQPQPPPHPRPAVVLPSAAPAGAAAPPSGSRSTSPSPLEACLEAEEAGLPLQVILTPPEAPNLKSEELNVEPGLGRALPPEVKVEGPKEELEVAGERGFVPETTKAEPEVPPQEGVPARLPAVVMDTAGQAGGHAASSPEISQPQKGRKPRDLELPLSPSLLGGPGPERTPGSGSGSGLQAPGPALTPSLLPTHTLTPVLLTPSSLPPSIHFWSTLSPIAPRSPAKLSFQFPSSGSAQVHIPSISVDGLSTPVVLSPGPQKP
To be noted: protein: recombinant; tags: N-terminal GST; dsDNA, one strand shown. In a few lines:
as §1

A further assay deals with T3, GABPA (Homo sapiens, UniProt Q06546 1-454).
T3 sequence: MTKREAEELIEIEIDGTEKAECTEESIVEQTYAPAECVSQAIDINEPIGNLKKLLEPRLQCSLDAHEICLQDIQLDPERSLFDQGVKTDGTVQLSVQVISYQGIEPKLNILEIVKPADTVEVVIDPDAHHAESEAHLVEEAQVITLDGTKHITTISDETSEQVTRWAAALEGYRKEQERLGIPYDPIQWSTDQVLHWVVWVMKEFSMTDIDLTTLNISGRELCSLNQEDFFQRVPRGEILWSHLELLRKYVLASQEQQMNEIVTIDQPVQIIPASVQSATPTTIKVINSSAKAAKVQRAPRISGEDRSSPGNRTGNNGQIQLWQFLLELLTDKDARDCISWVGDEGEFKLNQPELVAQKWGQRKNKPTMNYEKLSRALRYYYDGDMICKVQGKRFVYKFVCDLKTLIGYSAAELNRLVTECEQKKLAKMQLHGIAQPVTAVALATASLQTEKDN
To be noted: protein: recombinant; tags: N-terminal GST; dsDNA, one strand shown. In a few lines: as §1

A further assay has as its target T4, ERG (Homo sapiens, UniProt P11308 1-479).
T4 sequence: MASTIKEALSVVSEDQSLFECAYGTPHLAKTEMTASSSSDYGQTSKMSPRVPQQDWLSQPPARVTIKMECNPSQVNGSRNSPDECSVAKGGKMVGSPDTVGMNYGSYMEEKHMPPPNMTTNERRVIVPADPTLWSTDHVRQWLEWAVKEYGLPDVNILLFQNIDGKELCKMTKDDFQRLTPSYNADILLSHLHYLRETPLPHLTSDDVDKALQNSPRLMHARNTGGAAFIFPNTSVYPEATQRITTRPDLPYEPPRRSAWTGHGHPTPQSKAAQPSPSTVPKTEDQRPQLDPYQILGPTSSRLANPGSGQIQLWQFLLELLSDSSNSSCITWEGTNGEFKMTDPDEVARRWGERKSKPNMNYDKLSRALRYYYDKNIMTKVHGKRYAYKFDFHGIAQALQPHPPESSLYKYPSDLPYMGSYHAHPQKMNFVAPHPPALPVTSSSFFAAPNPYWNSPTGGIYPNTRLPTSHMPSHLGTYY
The conditions noted are these: protein: recombinant; tags: N-terminal GST; dsDNA, one strand shown. The procedure, abridged: as §1

In another assay the target is ELF1 (Homo sapiens, UniProt P32519 1-619). The conditions noted are these: protein: recombinant; tags: N-terminal GST; dsDNA, one strand shown. In a few lines:
as §1

The target in another assay is T5, EHF (Homo sapiens, UniProt Q9NZC4 1-300).
T5 sequence: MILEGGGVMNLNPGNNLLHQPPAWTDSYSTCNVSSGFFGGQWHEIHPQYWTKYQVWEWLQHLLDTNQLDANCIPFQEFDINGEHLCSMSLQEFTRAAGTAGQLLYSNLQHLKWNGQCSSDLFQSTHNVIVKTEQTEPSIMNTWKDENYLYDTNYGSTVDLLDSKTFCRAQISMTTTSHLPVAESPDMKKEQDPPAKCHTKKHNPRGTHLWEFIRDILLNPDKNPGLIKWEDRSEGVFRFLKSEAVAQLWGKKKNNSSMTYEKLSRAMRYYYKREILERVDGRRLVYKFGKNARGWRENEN
The conditions noted are these: protein: recombinant; tags: N-terminal GST; dsDNA, one strand shown. The procedure, abridged:
as §1

The next assay addresses SPI1 (Homo sapiens, UniProt P17947 1-270). The conditions noted are these: protein: recombinant; tags: N-terminal GST; dsDNA, one strand shown. The procedure, abridged:
as §1

Another assay concerns the target SPIB (Homo sapiens, UniProt Q01892 1-262). The conditions noted are these: protein: recombinant; tags: N-terminal GST; dsDNA, one strand shown. In a few lines:
as §1

The target in another assay is T6, ELK3 (Homo sapiens, UniProt P41970 1-407).
T6 sequence: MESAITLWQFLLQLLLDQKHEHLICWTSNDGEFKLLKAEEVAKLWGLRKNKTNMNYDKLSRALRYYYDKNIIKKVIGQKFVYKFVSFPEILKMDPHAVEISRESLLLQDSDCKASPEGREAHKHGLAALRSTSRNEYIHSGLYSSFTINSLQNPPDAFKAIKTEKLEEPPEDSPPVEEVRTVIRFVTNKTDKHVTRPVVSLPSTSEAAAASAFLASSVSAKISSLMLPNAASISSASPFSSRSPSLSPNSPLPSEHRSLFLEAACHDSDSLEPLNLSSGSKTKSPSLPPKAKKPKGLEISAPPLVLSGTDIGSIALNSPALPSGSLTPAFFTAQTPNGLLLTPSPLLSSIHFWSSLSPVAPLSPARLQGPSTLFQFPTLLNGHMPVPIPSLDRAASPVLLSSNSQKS
The conditions noted are these: protein: recombinant; tags: N-terminal GST; dsDNA, one strand shown. In a few lines:
as §1

The target of another assay is T7, FEV (Homo sapiens, UniProt Q99581 1-238).
T7 sequence: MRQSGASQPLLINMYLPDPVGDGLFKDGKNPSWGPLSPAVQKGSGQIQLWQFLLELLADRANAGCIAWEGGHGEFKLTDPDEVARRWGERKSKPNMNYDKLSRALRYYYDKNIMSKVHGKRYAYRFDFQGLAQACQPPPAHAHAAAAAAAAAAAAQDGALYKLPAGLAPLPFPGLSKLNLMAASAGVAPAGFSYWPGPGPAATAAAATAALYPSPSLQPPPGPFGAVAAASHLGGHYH
The conditions noted are these: protein: recombinant; tags: N-terminal GST; dsDNA, one strand shown. In a few lines: as §1

For a further assay, the target named is ETV5 (Homo sapiens, UniProt P41161 1-510). To be noted: protein: recombinant; tags: N-terminal GST; dsDNA, one strand shown. In a few lines: as §1
A further assay deals with HSF1 (Homo sapiens, UniProt Q00613 1-529). The conditions noted are these: protein: recombinant; tags: N-terminal GST; chain copies: 3; dsDNA, one strand shown. In a few lines:
as §1

For the next assay, the target named is T8, SPIC (Homo sapiens, UniProt Q8N5J4 1-248).
T8 sequence: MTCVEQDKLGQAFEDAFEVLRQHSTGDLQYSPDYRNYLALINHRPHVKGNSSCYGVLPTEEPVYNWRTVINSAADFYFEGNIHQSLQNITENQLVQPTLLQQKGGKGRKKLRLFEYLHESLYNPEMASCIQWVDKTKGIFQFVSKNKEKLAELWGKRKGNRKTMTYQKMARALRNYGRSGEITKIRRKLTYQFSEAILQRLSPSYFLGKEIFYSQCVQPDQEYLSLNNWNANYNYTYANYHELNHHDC
To be noted: protein: recombinant; tags: N-terminal GST; dsDNA, one strand shown. The procedure, abridged: as §1

The next assay concerns the target ELF4 (Homo sapiens, UniProt Q99607 1-663). The conditions noted are these: protein: recombinant; tags: N-terminal GST; dsDNA, one strand shown. In a few lines:
as §1

The target of the next assay is T9, ELK4 (Homo sapiens, UniProt P28324-2 1-405).
T9 sequence: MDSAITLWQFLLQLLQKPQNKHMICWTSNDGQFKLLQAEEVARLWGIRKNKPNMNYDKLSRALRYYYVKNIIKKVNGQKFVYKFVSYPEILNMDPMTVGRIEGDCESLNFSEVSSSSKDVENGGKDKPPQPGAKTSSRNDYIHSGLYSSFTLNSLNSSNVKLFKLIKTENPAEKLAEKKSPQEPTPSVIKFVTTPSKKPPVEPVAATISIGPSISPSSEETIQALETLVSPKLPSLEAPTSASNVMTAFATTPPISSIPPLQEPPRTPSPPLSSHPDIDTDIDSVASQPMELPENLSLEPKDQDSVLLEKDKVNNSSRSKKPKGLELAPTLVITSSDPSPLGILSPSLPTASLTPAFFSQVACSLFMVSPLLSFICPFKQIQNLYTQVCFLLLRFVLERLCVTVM
The conditions noted are these: protein: recombinant; tags: N-terminal GST; dsDNA, one strand shown. The procedure, abridged:
as §1

A further assay concerns the target T10, ETV2 (Homo sapiens, UniProt O00321 1-342).
T10 sequence: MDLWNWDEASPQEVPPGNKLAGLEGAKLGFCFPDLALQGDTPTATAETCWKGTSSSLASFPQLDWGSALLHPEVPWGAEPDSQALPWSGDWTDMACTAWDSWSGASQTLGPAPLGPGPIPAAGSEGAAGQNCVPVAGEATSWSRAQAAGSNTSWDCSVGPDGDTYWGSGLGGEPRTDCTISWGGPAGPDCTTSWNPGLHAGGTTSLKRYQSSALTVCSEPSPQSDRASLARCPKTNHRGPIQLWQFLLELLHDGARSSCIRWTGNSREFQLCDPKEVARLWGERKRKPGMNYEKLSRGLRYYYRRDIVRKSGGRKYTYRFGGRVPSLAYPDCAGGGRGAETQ
To be noted: protein: recombinant; tags: N-terminal GST; dsDNA, one strand shown. In a few lines: as §1

Another assay addresses T11, ELF3 (Homo sapiens, UniProt P78545 1-371).
T11 sequence: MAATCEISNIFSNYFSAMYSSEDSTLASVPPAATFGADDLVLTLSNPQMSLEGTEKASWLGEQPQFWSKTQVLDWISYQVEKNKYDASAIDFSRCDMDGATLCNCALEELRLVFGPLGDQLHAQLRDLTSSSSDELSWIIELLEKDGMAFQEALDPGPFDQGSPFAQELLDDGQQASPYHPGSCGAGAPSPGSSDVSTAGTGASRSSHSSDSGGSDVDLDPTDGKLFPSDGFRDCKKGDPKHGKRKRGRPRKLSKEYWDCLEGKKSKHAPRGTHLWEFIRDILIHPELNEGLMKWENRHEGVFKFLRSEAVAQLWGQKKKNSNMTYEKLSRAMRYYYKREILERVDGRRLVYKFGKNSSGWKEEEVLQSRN
To be noted: protein: recombinant; tags: N-terminal GST; dsDNA, one strand shown. The procedure, abridged:
as §1

The target of the next assay is CRX (Homo sapiens, UniProt O43186 1-299). To be noted: protein: recombinant; tags: N-terminal GST; dsDNA, one strand shown. The procedure, abridged: as §1
The target of another assay is ETV1 (Homo sapiens, UniProt P50549 1-477). The conditions noted are these: protein: recombinant; tags: N-terminal GST; dsDNA, one strand shown. In a few lines:
as §1

Chain of HSF1 (Q00613 whole entry): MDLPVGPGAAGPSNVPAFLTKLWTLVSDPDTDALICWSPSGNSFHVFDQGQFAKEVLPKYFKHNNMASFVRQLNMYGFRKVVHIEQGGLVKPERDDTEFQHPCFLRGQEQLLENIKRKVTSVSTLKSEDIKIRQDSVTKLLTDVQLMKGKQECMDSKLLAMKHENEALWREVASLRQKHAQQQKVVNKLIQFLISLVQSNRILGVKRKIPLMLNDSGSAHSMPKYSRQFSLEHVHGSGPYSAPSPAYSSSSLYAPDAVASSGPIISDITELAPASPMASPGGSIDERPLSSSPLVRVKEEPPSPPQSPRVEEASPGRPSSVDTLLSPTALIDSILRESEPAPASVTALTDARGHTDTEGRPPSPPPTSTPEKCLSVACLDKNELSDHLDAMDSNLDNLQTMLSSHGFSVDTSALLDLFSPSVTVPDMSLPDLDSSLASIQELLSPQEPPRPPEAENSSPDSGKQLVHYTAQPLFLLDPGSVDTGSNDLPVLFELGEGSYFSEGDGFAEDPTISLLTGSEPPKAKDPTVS
Chain of ETV1 (P50549 whole entry): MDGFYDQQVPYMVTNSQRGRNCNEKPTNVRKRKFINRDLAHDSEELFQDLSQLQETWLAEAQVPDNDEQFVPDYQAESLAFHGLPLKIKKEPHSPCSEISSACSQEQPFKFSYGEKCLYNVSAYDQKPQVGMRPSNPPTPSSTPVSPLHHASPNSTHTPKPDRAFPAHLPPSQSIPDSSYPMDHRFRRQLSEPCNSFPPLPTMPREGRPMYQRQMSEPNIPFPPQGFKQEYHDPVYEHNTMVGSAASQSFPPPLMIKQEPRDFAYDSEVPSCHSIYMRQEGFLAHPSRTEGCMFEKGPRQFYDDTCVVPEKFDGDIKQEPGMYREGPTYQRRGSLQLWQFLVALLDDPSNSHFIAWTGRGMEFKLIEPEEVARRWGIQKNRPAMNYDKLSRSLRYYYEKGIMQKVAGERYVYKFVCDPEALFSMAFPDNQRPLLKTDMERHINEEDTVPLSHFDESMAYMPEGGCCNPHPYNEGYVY
Chain of SPIB (Q01892 whole entry): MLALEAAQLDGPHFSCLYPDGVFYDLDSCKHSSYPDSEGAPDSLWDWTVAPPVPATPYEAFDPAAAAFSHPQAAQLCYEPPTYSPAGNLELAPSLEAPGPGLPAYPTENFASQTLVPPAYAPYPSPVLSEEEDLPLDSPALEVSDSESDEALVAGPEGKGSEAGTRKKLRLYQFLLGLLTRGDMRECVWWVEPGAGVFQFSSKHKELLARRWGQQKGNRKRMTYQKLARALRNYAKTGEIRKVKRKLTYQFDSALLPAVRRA
Chain of ELF4 (Q99607 whole entry): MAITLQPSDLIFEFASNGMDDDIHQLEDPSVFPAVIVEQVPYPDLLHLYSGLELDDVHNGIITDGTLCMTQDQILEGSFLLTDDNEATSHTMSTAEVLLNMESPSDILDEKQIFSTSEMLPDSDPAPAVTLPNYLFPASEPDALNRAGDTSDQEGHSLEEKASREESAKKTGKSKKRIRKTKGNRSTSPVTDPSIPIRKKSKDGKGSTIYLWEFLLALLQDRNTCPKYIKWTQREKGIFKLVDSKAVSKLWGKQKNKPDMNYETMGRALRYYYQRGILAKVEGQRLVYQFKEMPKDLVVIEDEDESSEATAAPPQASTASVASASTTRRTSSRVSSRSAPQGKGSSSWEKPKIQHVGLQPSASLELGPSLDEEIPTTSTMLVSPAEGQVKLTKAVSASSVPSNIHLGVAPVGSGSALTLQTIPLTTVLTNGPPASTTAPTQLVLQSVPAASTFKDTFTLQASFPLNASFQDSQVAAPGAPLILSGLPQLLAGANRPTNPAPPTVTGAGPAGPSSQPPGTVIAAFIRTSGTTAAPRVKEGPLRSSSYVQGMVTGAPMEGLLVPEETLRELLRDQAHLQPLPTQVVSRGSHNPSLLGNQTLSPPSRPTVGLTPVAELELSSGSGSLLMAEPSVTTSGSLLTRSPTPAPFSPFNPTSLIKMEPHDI
Chain of CRX (O43186 whole entry): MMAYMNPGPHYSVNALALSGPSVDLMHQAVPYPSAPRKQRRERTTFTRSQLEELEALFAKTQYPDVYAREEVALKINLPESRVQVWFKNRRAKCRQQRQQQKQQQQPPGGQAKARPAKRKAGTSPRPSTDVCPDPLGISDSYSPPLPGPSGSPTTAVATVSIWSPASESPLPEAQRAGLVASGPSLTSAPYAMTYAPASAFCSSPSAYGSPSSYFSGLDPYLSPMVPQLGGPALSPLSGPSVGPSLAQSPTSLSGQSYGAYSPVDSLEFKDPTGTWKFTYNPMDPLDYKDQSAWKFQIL
Chain of ETV5 (P41161 whole entry): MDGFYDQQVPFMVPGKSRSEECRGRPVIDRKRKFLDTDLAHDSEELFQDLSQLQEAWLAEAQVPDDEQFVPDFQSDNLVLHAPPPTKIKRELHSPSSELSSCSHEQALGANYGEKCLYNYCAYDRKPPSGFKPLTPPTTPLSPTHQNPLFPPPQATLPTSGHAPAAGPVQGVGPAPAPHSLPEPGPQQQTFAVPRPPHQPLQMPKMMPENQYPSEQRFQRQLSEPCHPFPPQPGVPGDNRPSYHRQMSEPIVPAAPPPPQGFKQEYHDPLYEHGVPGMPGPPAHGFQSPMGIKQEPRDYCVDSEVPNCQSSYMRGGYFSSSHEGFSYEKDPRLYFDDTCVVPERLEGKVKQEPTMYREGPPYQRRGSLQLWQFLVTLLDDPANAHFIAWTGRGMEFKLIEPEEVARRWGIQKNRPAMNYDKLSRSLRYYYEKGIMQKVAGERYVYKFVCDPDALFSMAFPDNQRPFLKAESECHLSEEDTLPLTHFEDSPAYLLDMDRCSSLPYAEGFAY
Chain of ELF1 (P32519 whole entry): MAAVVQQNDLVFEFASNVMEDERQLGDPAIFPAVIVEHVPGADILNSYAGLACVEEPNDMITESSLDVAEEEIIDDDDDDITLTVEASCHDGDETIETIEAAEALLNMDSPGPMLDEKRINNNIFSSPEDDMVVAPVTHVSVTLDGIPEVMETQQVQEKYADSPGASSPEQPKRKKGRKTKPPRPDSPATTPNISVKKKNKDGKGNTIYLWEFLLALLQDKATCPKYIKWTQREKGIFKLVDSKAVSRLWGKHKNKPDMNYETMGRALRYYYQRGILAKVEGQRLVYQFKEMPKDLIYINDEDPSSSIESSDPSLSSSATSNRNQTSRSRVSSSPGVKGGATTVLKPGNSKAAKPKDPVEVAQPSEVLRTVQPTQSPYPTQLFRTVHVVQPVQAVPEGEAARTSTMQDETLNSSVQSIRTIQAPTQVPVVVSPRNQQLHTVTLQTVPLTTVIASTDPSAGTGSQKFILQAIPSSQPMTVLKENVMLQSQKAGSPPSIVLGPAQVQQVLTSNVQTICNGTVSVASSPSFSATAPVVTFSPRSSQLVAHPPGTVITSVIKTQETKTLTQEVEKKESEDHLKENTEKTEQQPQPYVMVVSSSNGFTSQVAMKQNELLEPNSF

For the sequence CCTCGC, the binding signal is 1.53 fold enrichment (6-mer frequency, TF over GST control) with FLI1; 1.54 fold enrichment (6-mer frequency, TF over GST control) with ELK1; 1.43 fold enrichment (6-mer frequency, TF over GST control) with GABPA; 1.5 fold enrichment (6-mer frequency, TF over GST control) in the assay with ERG; 1.37 fold enrichment (6-mer frequency, TF over GST control) with ELF1; 1.42 fold enrichment (6-mer frequency, TF over GST control) with EHF. Moreover, the binding signal in the assay with SPI1 is 1.39 fold enrichment (6-mer frequency, TF over GST control); in the assay with SPIB, 1.42 fold enrichment (6-mer frequency, TF over GST control); with ELK3, 1.26 fold enrichment (6-mer frequency, TF over GST control); in the assay with FEV it was 1.37 fold enrichment (6-mer frequency, TF over GST control); with ETV5, 1.51 fold enrichment (6-mer frequency, TF over GST control); in the assay with HSF1, 1.36 fold enrichment (6-mer frequency, TF over GST control). In addition, the binding signal with SPIC is 1.46 fold enrichment (6-mer frequency, TF over GST control); with ELF4, 1.6 fold enrichment (6-mer frequency, TF over GST control); with ELK4 it was 1.62 fold enrichment (6-mer frequency, TF over GST control); with ETV2 it was 1.6 fold enrichment (6-mer frequency, TF over GST control); with ELF3, 1.56 fold enrichment (6-mer frequency, TF over GST control); in the assay with CRX, 1.16 fold enrichment (6-mer frequency, TF over GST control). In the assay with ETV1, the binding signal was 1.54 fold enrichment (6-mer frequency, TF over GST control).

The values are drawn from article PMC7862700, “An all-to-all approach to the identification of sequence-specific readers for epigenetic DNA modifications on cytosine”.
